This is a sample that favours compounds with a hit; in the whole collection about 6.1% have one here.
D1 ag: Allosteric Agonists of the Human D1 Dopamine Receptor: qHTS; HEK293 T-REx D1 cells, calcium flux, agonist mode; 1% of 360,000 active; activation, % at 2 µM; D(1A) dopamine receptor (Homo sapiens), P21728; in the data active = activation above about 30%
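Inducible HEK293 T-REx D1 cells, force-coupled to calcium signalling, were plated at 4000 cells/well with tetracycline and held overnight at 30 C. After no-wash calcium dye loading, compound-evoked calcium rise over 180 s flagged agonists.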
ERG Ets-DNA blk: qHTS for Small Molecule Inhibitors of the ERG Ets/DNA interaction; Transcriptional regulator ERG (Homo sapiens), P11308; fluorescence polarization, His-ERG Ets domain / labelled DNA; Potency, µM (series often up to 76.9 µM), usual class: inhibitors; 0.028% of 370,000 active; AID 624246, 2012; active = well fitted inhibition curve with a large enough effect in the polarisation, with a control signal flat; inconclusive = small, poorly fitted or top-dose-only effect, or effect the other way, or a change in a side signal; inactive = no such curve, though single readings can be large or run the other way; the % refers to the polarisation;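 also: polarization taken with two DNA probes labelled with fluorescein and Texas red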
Target sequence (P11308 whole entry, looked up, the tested form may be a part): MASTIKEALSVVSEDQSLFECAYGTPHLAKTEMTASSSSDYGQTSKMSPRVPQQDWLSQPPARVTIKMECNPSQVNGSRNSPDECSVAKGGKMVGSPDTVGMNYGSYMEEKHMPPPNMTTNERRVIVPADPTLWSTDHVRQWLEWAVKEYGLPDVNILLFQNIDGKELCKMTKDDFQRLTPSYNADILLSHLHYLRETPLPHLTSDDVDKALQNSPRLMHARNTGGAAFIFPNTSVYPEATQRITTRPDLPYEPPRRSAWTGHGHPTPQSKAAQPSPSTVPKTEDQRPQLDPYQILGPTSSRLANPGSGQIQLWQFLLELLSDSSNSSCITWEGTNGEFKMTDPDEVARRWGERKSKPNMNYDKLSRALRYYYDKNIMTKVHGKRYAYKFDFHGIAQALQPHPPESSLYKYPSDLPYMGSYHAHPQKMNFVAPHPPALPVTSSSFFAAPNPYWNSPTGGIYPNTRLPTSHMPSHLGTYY
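His-tagged ERG Ets domain (1 uM in the protein solution; 300mM KCl, 50mM Tris-HCl, 1mM EDTA, 1mM DTT, pH 7.5) received compound, then a probe mix of 5 nM fluorescein-DNA and 100nM Texas-615-DNA. Fluorescence polarization was read for both dyes.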
D3 antag: qHTS of D3 Dopamine Receptor Antagonist: qHTS. D(3) dopamine receptor (Homo sapiens), P35462. D3R cells, DiscoveRx beta-arrestin luminescence, antagonist mode; active compounds read low. max response, negative = inhibition, %. 2.5% of 360,000 active. AID 652054, 2013; in the data active = max response below about -50%; inconclusive = no clear call, values can overlap the other calls
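Cells expressing the human receptor were seeded at 1500 cells/well, incubated overnight at 37 degrees C in 5% CO2, then exposed to library compounds with dopamine controls for 90 minutes at 37 degrees C before luminescent detection.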
D1 PAM: Potentiators of Human D1 Dopamine Receptor: qHTS | D(1A) dopamine receptor (Homo sapiens), P21728 | HEK293 TREx D1 cells, calcium flux, dopamine EC20 potentiation | potentiation, % at 10 µM | 0.036% of 360,000 active | AID 504651, 2011; in the data active = potentiation above about 30%
D3 ag: qHTS of D3 Dopamine Receptor Agonist: qHTS | D(3) dopamine receptor (Homo sapiens), P35462 | D3R DiscoveRx beta-arrestin cells, luminescence, 90 min | max activation, % | 0.58% of 410,000 active; in the data active = max activation above about 30%
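Cells at 1500/well, incubated overnight, then treated with pinned compounds (dopamine as control) for 90 min at 37 degrees C. DiscoveRx reagent added for 30 - 60 minutes at room temperature; luminescence read.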
D1 antag: Antagonist of Human D 1 Dopamine Receptor: qHTS; AID 504652, 2011; HEK293 TREx D1 cells, calcium flux, dopamine EC80; active compounds read low; activity change, negative = inhibition, % at 10 µM; 3.2% of 360,000 active; in the data active = activity change below about -30%
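Tetracycline-induced HEK293 Trex D1 cells, force-coupled to calcium, dye-loaded; compounds added and read 180 s, then EC80 dopamine added and calcium flux tracked kinetically another 180 s.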
Each line names hits and unclear results; the compound was inactive in the other large screens.

Cc1ccc2[nH]c(CN3CCC(CO)(CC4CCCCO4)CC3)c(C)c2c1 (stereo not drawn)	D3 antag -61
CC(C)c1ccc([C@@H]2O[C@H](CCc3ccccc3)Cc3[nH][nH]c(=O)c32)cc1	none (no result: D1 ag, ERG Ets-DNA blk, D1 PAM, D1 antag)
CCOc1ccccc1N(CC(=O)N(C)Cc1ccccc1)S(=O)(=O)c1ccccc1	D1 antag -37.4
C[C@H](NC(=O)[C@H]1N2C(=O)c3ccccc3C2SC1(C)C)C(=O)N1CCC[C@H]1CO (stereo partly drawn)	D1 ag 40.0
Clc1cccc(-c2ccc(/C=N/n3cnnc3)o2)c1	D1 antag -33 (no result: ERG Ets-DNA blk)
Cc1ccccc1C(=O)NC(=S)Nc1ccc(S(=O)(=O)N(C)c2ccccc2)cc1	none
CC1CCCCN1Cc1c(O)ccc2c(=O)c(-c3ccc(Cl)cc3Cl)coc12 (stereo not drawn)	none
COC(=O)/C(=C/c1cccnc1)NC(=O)c1ccccc1	D3 antag inconclusive (no result: ERG Ets-DNA blk)
Cc1ccc(CNC(=O)c2nc(SCc3ccccc3F)ncc2Cl)cc1	none (no result: D3 antag)
CS(=O)(=O)c1ccc2nc(NC(=O)Nc3cccc(Cl)c3)sc2c1	D1 ag 34
CN(C)c1ccc(-c2ccnc3c2CC(C)(C(=O)Nc2ccc(F)c(Cl)c2)O3)cc1 (stereo not drawn)	D3 ag 69 (no result: D1 ag, ERG Ets-DNA blk, D1 PAM, D1 antag)
Oc1ccc(C2CNCc3sccc32)cc1O (stereo not drawn)	D1 ag 92, D1 antag -96
Cc1c(C(=O)Nc2ccc(S(=O)(=O)N(C)C3CCN(C)CC3)cc2)oc2ccccc12	D1 ag 32.2
COc1ccc(CCNC(=O)c2nc(SCc3ccccc3F)ncc2Cl)cc1OC	D1 ag 33 (no result: D3 antag)
CCN(CC)C(=O)CSc1nc(N)c(C(=O)Nc2ccc(OC)cc2)s1	D1 antag -32
S=C(N/N=C/c1cccc2ccccc12)Nc1cccc(Cl)c1	D3 antag -54
Cc1ccc(CS(=O)(=O)c2ncc(Cl)c(C(=O)Nc3nc4ccc(C)cc4s3)n2)cc1	none (no result: D3 antag)
O=C(Nc1ccccc1)Nc1ccccc1	D3 antag inconclusive, D1 antag -33
O=C(CCc1nc2ccccc2c(=O)[nH]1)OCc1ccccc1F	none (no result: ERG Ets-DNA blk)
N#Cc1c(Cl)nc(SCc2ccccc2)nc1-c1ccccc1	D1 antag -32 (no result: ERG Ets-DNA blk, D3 antag, D3 ag)
Cc1ccc(C(=O)CC(=O)c2cc(Cl)ccc2O)cc1	none (no result: D1 antag)
C/C(=N\Nc1ccc([N+](=O)[O-])cc1)c1ccc2c(c1)OCO2	D1 ag 38, D1 antag -38
CCCn1nnc(NC(=S)NC(=O)/C=C/c2ccc(Cl)cc2)n1	none
CCc1c(C2(O)CCCCC2)[nH]c2cnccc12	D3 antag -52.5 (no result: D1 antag)
Cc1ccccc1NC(=O)N1C2CCC1CC(O)(c1cccnc1)C2 (stereo not drawn)	D1 antag -34
CC(C(=O)N1CCOCC1)(c1ccccc1)c1ccccc1	D1 antag -34.3
Cc1ccc(Cl)cc1NC(=O)c1nnn(Cc2ccccc2)c1N	none (no result: D3 antag)
COc1ccc(NC(=O)CCn2c(=O)c3cccn3c3ccccc32)cc1	none
COc1ccccc1N1CCN(CC(=O)Nc2cc(F)ccc2C)CC1	D3 antag -83
CC(C)c1ccc(NC(=O)c2cc(S(=O)(=O)N(C)C3CCCCC3)ccc2F)cc1	none (no result: D3 antag)
CC(Oc1ccc(C#N)cc1)C(=O)Nc1ccc(-n2cnnn2)cc1 (stereo not drawn)	D1 ag 55
O=C(/C=C/c1cccc([N+](=O)[O-])c1)c1cccs1	D3 antag -57.5
Cc1csc(SC(C)C(=O)Nc2ccc(S(=O)(=O)N3CCCC3)cc2)n1 (stereo not drawn)	D1 antag -40
Cc1ccc(OCCC(=O)OCC(=O)Nc2ccc3c(c2)OCO3)cc1	D1 antag -64
Cn1c(=O)cc(OCC(=O)NCCCN2CCN(c3ccccc3F)CC2)c2ccccc21	D3 antag inconclusive
CC(CN1CCCCC1)OC(=O)c1ccc(Cl)cc1Cl (stereo not drawn)	D3 antag inconclusive
CCOC(=O)c1c(NC(C)=O)sc2c(OCCN(CC)CC)c(Br)ccc12	none
COc1ccccc1N1CCN(CCC(=O)Nc2cccc(F)c2)CC1	D3 antag -111
COc1ccc(/C=N/NC(=O)c2cccnc2)cc1CN1CCc2ccccc2C1	D3 antag inconclusive
O=C(c1ccccc1F)N1CCN(Cc2ccccc2F)CC1	D3 antag -57.3
CN1CCN(c2ccc(NC(=O)c3ccc(-c4ccc(Cl)cc4)o3)cc2)CC1	D1 antag -72.1
CC(C)OC(=O)c1c2c(n3ccccc13)C(=O)c1ccccc1C2=O	D1 ag 254.5
C(=C\c1ccccc1)/CN1CCN(C(CCc2ccccc2)c2nnnn2C2CCCC2)CC1 (stereo not drawn)	D3 antag -116 (no result: D1 ag, ERG Ets-DNA blk, D1 PAM, D1 antag)
C=Cc1cccc(NC(=O)c2ccc(NC(=O)c3ccco3)cc2)c1	none
Cc1ccc(C(=O)Nc2nnc(-c3ccco3)o2)cc1	none
Cc1ccccc1-c1noc(-c2cc3ccccc3oc2=O)n1	none (no result: D3 antag)
O=C(CNS(=O)(=O)c1ccccc1)OCC(=O)c1ccc(F)cc1	none
NC(=O)c1ccccc1NC(=O)Nc1cccc(Cl)c1	D1 antag -42
COc1ccc(NCc2cc3cc4c(cc3n(CC(=O)Nc3ccccc3)c2=O)OCO4)cc1	D1 ag 134 (no result: D3 antag)
O=C(CSC1CCCCC1)N1CCN(c2ccccc2)CC1	none
CCC1Oc2ccccc2N(CC(=O)NCc2ccc(C)cc2)C1=O (stereo not drawn)	none (no result: D3 antag)
COc1ccc(C(=O)NCCc2nc3cc([N+](=O)[O-])ccc3n2C)cc1	D3 antag -113
CC(C)Oc1ccc(OCCCN2CCCCCC2)cc1	D3 antag -84
CC1CCN(S(=O)(=O)c2ccc3c(c2)N(CC(=O)NCCCN(Cc2ccccc2)C(C)C)C(=O)CO3)CC1	none
Cc1ccc(CCNS(=O)(=O)c2ccc(C)cc2)cc1	D3 antag inconclusive
COc1ccc(S(=O)(=O)Nc2cc3c(cc2N2CCOCC2)n(C)c(=O)n3C)cc1	none (no result: D3 antag)
